# Test results published in PubChem BioAssay (NCATS).
# Unmarked numbers belong to inactive results. Inconclusive results are not listed. Where a call stands in place of a potency, no number is given. Activity calls are given as the source filed them. Unless noted, calls follow the shape of the dose curve; as a rule, active = well fitted curve in either direction with a large enough effect (not every such curve was filed as active); inconclusive = small, poorly fitted or top-dose-only effect, or another doubt; inactive = flat fitted curve, though single readings scatter.
# Assays:
# [1] = AP1 Signaling Pathway (AID 357); settings: ME-180 AP-1-bla reporter, EGF-induced, beta-lactamase ratio, 5 h; at 17.2 µM (top of the series) unless noted;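 also: ME-180 reporter cells stimulated with EGF at its EC50 level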
# Method in brief: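 First, ME-180 AP-1-bla cells were cultured overnight at 37 °C in low-serum Opti-MEM. Next, titrated compounds with EC50 EGF were incubated 5 hours. Finally, CCF4 was added for 2.5 hours and the 460/530 nm ratio recorded.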
# [2] = biological target: Cytochrome P450 1A2 (Homo sapiens) (UniProt P05177); assay: p450-cyp1a2 (AID 410; calls by dose curve; also: potency is read from the fitted curve at half-maximal effect)
# Cytochrome P450 1A2 (Homo sapiens), sequence (P05177 whole entry, looked up): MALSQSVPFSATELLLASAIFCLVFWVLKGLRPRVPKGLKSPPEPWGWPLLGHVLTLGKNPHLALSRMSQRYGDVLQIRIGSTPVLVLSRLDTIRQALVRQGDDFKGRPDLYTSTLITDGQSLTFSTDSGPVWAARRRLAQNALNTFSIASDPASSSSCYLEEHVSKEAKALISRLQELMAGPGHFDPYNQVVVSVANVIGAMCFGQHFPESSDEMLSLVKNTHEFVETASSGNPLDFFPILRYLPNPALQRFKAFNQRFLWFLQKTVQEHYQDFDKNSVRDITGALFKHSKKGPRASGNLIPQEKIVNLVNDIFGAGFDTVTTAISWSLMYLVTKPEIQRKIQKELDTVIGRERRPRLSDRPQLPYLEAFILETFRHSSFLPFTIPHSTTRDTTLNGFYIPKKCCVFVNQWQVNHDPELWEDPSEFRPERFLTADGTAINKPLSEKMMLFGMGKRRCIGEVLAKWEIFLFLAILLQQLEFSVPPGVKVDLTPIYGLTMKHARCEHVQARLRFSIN
# Method in brief: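 Luminescent readout of luciferin formed from Luciferin-ME by human CYP1A2; data normalized against complete inhibition by 57 uM furafylline. Enzyme 20nM, substrate 100uM at Km, 100mM KPO4 buffer, 60 min reaction at room temperature.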
# [3] = Stat Signaling Pathway (AID 446);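 also: ME-180 cervical cancer cells given 40 pM IL-6 alongside compound; SIE-controlled beta-lactamase reporter measured as 460/530 nm FRET emission ratio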
# Method in brief: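 ME-180 SIE-bla cells; overnight plating; cpd + IL-6 40 pM, 5 h, 37 C; LiveBLAzer 2.5 h RT; 460/530 nm emission ratio. Normalized to 300 pM IL-6 and 125 nM JAK inhibitor controls.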
# [4] = biological target: Glucocorticoid receptor (Homo sapiens) (UniProt P04150); assay: GR-GFP Redistribution (AID 450;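 active = compounds whose dose series gives a full or clear partial fitted curve of increased nuclear translocation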; also: potency is read from the fitted curve at half-maximal effect); settings: U2OS GR-GFP nuclear translocation, laser cytometry, 2 h
# Glucocorticoid receptor (Homo sapiens), sequence (P04150 whole entry, looked up, the tested form may be a part): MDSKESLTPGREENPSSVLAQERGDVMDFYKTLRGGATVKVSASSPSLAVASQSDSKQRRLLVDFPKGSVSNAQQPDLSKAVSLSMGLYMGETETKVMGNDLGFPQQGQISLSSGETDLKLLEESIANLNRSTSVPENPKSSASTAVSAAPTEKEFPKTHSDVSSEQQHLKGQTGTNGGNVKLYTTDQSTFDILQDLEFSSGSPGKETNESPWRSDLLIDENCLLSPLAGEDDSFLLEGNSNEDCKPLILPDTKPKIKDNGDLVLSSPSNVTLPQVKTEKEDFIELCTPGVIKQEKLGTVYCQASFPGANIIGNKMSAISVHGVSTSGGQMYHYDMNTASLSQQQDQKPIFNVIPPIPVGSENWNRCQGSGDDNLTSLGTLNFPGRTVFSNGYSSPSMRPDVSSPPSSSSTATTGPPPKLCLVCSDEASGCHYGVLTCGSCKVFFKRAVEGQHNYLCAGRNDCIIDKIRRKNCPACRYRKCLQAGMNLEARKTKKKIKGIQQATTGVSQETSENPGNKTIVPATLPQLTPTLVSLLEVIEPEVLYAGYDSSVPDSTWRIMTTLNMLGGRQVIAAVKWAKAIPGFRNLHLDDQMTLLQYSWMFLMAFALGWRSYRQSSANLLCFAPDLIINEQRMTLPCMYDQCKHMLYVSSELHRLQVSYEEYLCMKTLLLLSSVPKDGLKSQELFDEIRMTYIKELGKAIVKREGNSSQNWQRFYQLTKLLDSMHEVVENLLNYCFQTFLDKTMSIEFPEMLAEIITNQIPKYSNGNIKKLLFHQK
# [5] = biological target: Glucocorticoid receptor (Homo sapiens) (UniProt P04150); assay: GR-EFC Redistribution (AID 451; calls by dose curve; also: potency is read from the fitted curve at half-maximal effect); settings: CHO-K1 GR-EFC translocation, beta-gal luminescence, 2 h
# Method in brief: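 CHO-K1 cells expressing nuclear EA and GR-ED fragments of b-gal; compounds titrated up to 46 uM final, 2 h at 37 C. GR nuclear translocation read as complemented b-gal luminescence after 1 h RT detection.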
# [6] = biological target: Mitogen-activated protein kinase 10 (Mus musculus) (UniProt Q61831); assay: JNK3 AlphaScreen Assay (AID 530);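 also: kinase came from lysate of stimulated human HepG2 cells; signal reports phosphorylation of biotinylated GST-cJun 1-79 at Ser73 with 10 µM ATP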
# Method in brief: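 Pre-activated (IL-1β/TNFα) JNK3 in HepG2 lysates phosphorylates biotin-GST-cJun(1-79), 10 uM ATP; anti-phospho-cJun(Ser73) AlphaScreen read at room temperature, pH 7.6 Tris buffer. Compounds pre-incubated 15 min as titrations.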
# [7] = biological target: 3',5'-cyclic-AMP phosphodiesterase 4B (Homo sapiens) (UniProt Q07343); assay: qHTS Assay for Inhibitors of PDE-IV (AID 607; active = well fitted activation curve with a large enough effect in the main read-out, with a control signal flat, not every such curve was filed as active)
# 3',5'-cyclic-AMP phosphodiesterase 4B (Homo sapiens), sequence (Q07343 whole entry, looked up): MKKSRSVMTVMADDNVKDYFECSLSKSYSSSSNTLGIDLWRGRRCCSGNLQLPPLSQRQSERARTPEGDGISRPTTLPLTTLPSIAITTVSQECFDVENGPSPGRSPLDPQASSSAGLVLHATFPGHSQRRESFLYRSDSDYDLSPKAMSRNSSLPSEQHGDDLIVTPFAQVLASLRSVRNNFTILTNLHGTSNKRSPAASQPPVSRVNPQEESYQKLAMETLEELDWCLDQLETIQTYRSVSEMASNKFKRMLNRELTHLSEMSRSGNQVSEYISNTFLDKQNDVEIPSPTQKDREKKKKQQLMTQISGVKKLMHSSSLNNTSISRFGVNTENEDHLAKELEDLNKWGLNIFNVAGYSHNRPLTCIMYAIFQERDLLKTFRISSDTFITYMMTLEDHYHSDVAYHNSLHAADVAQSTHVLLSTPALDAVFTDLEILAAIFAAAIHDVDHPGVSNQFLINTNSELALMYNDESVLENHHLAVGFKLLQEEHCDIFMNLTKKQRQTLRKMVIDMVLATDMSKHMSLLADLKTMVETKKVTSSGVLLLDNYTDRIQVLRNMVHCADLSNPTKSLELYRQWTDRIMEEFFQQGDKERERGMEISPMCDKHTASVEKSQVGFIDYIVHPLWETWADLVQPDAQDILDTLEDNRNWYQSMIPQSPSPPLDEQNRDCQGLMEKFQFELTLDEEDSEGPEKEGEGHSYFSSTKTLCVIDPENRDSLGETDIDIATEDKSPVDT
# Method in brief: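 ACTOne HEK293 cells carry a modified cAMP-gated CNG channel and express endogenous PDE4; plated 1000 cells/well, compounds up to 22.9 uM final. Membrane-potential dye fluorescence (ex 535/em 590) was read; parental cells received 10 uM forskolin + 100 uM RO 20-1724.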
# [8] = biological target: Guanine nucleotide-binding protein G(i) subunit alpha-1 (Homo sapiens) (UniProt P63096); assay: qHTS Assay for Inhibitors of RGS12 GoLoco Motif Activity (Green Fluorophore) (AID 879; active = well fitted curve in the direction sought with a large enough effect; an effect the other way counts as inactive or inconclusive; also: potency is read from the fitted curve at half-maximal effect)
# Guanine nucleotide-binding protein G(i) subunit alpha-1 (Homo sapiens), sequence (P63096 whole entry, looked up): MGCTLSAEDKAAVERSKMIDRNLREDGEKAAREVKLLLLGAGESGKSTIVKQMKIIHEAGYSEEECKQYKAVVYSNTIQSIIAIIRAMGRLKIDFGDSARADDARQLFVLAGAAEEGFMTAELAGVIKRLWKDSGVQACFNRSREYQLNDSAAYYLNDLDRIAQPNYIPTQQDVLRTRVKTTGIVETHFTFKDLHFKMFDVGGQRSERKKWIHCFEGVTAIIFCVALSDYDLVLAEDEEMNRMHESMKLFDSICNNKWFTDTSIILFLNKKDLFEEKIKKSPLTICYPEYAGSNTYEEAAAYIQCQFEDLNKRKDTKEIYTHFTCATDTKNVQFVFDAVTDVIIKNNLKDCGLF
# Method in brief: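 Fluorescence polarization assay: 50 nM Gαi1 with 10 nM FITC-labeled RGS12 GoLoco peptide in 10 mM Tris pH 7.5, 150 mM NaCl, 0.1 mM GDP, 0.05% NP40, 10 min at room temperature with compound.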
# [9] = qHTS Assay for Identification of Small Molecule Agonists for Thrombopoietin (TPO) Signaling Pathway (AID 917; active = well fitted curve in the direction sought with a large enough effect; an effect the other way counts as inactive or inconclusive)
# Method in brief: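 We measured Glycoprotein IIb promoter–luciferase output in IL-3-starved Ba/F3 murine cells expressing the human TPO receptor after 24 hrs at 37 C with compounds and 26 pM TPO.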
# [10] = biological target: Muscarinic acetylcholine receptor M1 (Rattus norvegicus) (UniProt P08482); assay: qHTS Assay for Antagonists of Acetylcholine Muscarinic M1 Receptor: Measurement of IP-One Response (AID 944; active = well fitted curve in the direction sought with a large enough effect; an effect the other way counts as inactive or inconclusive; also: nearly all actives have a fitted effect of over 75% in size; also: potency is read from the fitted curve at half-maximal effect)
# Muscarinic acetylcholine receptor M1 (Rattus norvegicus), sequence (P08482 whole entry, looked up): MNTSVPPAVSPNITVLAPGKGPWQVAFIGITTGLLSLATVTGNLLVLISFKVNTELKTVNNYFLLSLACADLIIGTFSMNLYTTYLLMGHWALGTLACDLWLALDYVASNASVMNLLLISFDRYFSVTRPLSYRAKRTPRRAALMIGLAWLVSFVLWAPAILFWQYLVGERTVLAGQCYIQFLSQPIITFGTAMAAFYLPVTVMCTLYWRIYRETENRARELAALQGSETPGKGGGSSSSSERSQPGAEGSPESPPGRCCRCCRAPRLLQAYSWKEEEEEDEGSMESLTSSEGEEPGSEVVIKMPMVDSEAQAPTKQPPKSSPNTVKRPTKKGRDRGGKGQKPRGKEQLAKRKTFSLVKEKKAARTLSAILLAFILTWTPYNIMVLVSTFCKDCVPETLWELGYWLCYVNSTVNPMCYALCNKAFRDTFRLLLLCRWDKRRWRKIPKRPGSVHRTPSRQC
# Method in brief: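 M1-CHO (rat), 2000 cells/well, overnight recovery; cpd 10 min; carbachol EC80 (200 nM), 30 min, HEPES buffer + 50 mM LiCl pH 7.4; IP-One HTRF, Ex 337, Em 620/665 nm.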
# [11] = biological target: Pyruvate kinase PKM (Homo sapiens) (UniProt P14618); assay: qHTS Assay for Activators of Human Muscle Pyruvate Kinase (AID 954; active = well fitted curve in the direction sought with a large enough effect, not every such curve was filed as active)
# Pyruvate kinase PKM (Homo sapiens), sequence (P14618 whole entry, looked up): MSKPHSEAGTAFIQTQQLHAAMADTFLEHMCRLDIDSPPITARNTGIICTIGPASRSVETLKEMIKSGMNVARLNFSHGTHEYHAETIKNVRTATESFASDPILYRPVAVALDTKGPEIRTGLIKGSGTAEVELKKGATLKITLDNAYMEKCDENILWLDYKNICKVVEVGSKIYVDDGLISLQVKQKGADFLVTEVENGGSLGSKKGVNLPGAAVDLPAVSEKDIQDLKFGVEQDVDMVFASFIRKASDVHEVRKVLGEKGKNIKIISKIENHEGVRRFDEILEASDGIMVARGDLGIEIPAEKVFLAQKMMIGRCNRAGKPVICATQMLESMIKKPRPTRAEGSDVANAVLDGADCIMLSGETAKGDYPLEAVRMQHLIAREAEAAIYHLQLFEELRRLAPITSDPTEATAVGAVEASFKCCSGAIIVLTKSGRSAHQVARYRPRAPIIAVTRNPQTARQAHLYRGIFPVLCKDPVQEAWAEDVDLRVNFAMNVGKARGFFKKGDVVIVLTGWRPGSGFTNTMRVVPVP
# Method in brief: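 Luminescence from a luciferase ATP-detection/stop reagent reported PKM2 activity. Reactions contained 0.1 nM purified human enzyme, 0.5 mM PEP, 0.1 mM ADP and 7 mM MgCl2 at pH 7.2, run 1 h at RT.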
# [12] = biological target: Alpha-galactosidase (Coffea arabica) (UniProt Q42656); assay: Counterscreen for Glucocerebrosidase Inhibitors: qHTS Assay for Coffee Bean alpha-Galactosidase at pH 4.5 (AID 957; active = well fitted curve in the direction sought with a large enough effect; an effect the other way counts as inactive or inconclusive)
# Alpha-galactosidase (Coffea arabica), sequence (Q42656 whole entry, looked up): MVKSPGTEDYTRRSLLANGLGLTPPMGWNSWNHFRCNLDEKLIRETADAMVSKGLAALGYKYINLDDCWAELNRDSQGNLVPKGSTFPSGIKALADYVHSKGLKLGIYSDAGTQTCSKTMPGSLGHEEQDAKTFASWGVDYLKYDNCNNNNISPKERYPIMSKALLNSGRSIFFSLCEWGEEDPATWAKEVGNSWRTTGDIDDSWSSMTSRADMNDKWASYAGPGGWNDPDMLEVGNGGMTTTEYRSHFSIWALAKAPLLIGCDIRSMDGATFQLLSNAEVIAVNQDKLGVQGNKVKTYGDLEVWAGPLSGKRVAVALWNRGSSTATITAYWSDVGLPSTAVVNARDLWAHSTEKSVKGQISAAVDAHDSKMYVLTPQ
# Method in brief: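 Coffee bean alpha-galactosidase 2 nM, substrate 4-MU-alpha-Gal 80 uM, pH 4.5 citrate/Tween-20, 20 min RT. Cpd titration 0.7 nM–77 uM. Stop pH 10, fluorescence 365/440 nm; Hill-equation AC50.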
# [13] = biological target: Alpha-galactosidase A (Homo sapiens) (UniProt P06280); assay: Counterscreen for Glucocerebrosidase Inhibitors: qHTS Assay for Human alpha-Galactosidase at pH 4.5 (AID 992; active = well fitted curve in the direction sought with a large enough effect; an effect the other way counts as inactive or inconclusive)
# Alpha-galactosidase A (Homo sapiens), sequence (P06280 whole entry, looked up): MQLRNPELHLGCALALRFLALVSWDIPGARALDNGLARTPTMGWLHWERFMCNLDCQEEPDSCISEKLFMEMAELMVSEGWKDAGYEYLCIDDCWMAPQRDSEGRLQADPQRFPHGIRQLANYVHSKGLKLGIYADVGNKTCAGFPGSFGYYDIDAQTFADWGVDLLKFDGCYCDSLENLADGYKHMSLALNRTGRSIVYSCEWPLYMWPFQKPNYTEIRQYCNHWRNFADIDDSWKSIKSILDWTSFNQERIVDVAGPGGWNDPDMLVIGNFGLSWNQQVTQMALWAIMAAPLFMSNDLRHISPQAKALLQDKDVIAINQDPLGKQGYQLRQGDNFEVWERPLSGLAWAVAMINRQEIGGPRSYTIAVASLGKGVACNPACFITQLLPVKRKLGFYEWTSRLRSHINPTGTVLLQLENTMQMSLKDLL
# Method in brief: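 Enzyme at 2 nM final was combined with compound (0.7 nM to 77 uM) and 80 uM 4-methylumbelliferyl alpha-D-galactopyranoside in 50 mM citric acid, 0.005% Tween-20, pH 4.5. After 20 min at room temperature, fluorescence was read (Ex 365/Em 440 nm); AC50 came from Hill fits.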
# [14] = biological target: Alpha-galactosidase (Coffea arabica) (UniProt Q42656); assay: Counterscreen for Glucocerebrosidase Inhibitors: qHTS Assay for Coffee Bean alpha-Galactosidase at pH 5.9 (AID 998; active = well fitted curve in the direction sought with a large enough effect; an effect the other way counts as inactive or inconclusive)
# Method in brief: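 Green coffee bean enzyme (2 nM) with 4-methylumbelliferyl alpha-D-galactopyranoside (80 uM) in 50 mM citric acid, 0.005% Tween-20, pH 5.9, 20 min at room temperature; compounds 0.7 nM–77 uM. Stopped at pH 10, fluorescence Ex365/Em440; Hill-fit AC50.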
# [15] = NFAT Signaling Pathway (AID 444); settings: Jurkat NFAT-bla M1, carbachol, beta-lactamase ratio, 5 h; at 17.2 µM (top of the series) unless noted;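 also: carbachol stimulus at about its EC50 of 1 µM final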
# Method in brief: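 Jurkat cells with NFAT-driven β-lactamase reporter and co-expressed M1 receptor, stimulated with carbachol (final 1 uM, ~EC50), compound titration, 5 h at 37 °C. CCF4 loaded 1 h at RT; 460/530 nm ratio gave %activity and AC50.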
# [16] = biological target: Cytochrome P450 2C9 (Homo sapiens) (UniProt P11712); assay: qHTS Assay for Inhibitors and Substrates of Cytochrome P450 2C9 (AID 883; active = well fitted curve in the direction sought with a large enough effect; an effect the other way counts as inactive or inconclusive; also: nearly all actives have a fitted effect of over 60% in size)
# Method in brief: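 Signal: luciferase luminescence reporting luciferin produced by CYP2C9. Conditions: 10nM enzyme, Luciferin-H 100uM at KM, 25mM KPO4, 37C, 60 min NADPH-driven reaction. Reference: 57uM sulphaphenazole as 100% inhibition.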
# [17] = biological target: Cytochrome P450 2D6 (Homo sapiens) (UniProt P10635); assay: qHTS Assay for Inhibitors and Substrates of Cytochrome P450 2D6 (AID 891; active = well fitted curve in the direction sought with a large enough effect; an effect the other way counts as inactive or inconclusive;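 also: luciferin methyl ether substrate demethylated by CYP2D6 with NADPH regeneration; nearly all actives have a fitted effect of over 60% in size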)
# Method in brief: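 Human CYP2D6 (5 nM) with 30 uM Luciferin-ME EGE (at Km) in 100 mM KPO4, compound preincubated 10 min, then NADPH regeneration system for 60 min at room temperature. Luciferin read by luminescence; normalized to 1.43 uM quinidine.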
# [18] = biological target: Cytochrome P450 2C19 (Homo sapiens) (UniProt P33261); assay: qHTS Assay for Inhibitors and Substrates of Cytochrome P450 2C19 (AID 899; active = well fitted curve in the direction sought with a large enough effect; an effect the other way counts as inactive or inconclusive; also: nearly all actives have a fitted effect of over 60% in size)
# Method in brief: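 Signal comes from luciferase acting on luciferin released by CYP2C19-mediated hydroxylation of Luciferin-H EGE, 10uM (KM). Assay mix: 5nM enzyme, 50mM KPO4; 60 min at 37C with NADPH regeneration. Data normalized against 57uM ketoconazole.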
# [19] = biological target: Cytochrome P450 3A4 (Homo sapiens) (UniProt P08684); assay: qHTS Assay for Activators of Cytochrome P450 3A4 (AID 885; active = well fitted curve in the direction sought with a large enough effect; an effect the other way counts as inactive or inconclusive; also: nearly all actives have a fitted effect of over 65% in size)
# Cytochrome P450 3A4 (Homo sapiens), sequence (P08684 whole entry, looked up): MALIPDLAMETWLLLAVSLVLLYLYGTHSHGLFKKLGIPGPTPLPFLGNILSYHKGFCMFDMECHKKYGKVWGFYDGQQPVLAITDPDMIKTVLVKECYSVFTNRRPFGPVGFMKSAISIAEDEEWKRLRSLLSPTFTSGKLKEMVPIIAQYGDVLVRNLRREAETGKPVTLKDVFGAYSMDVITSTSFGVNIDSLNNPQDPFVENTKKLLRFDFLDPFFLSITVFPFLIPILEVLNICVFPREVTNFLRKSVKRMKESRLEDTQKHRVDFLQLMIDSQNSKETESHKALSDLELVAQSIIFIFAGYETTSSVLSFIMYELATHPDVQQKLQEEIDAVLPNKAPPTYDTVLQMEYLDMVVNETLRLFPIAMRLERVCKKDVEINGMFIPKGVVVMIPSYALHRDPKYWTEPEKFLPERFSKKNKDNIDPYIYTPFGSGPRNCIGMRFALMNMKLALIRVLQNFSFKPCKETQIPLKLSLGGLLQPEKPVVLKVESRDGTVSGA
# Method in brief: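 20nM CYP3A4 + 25uM Luciferin-PPXE (=KM), 200mM KPO4; cpd 10 min RT; NADPH regen, 60 min RT; stop w/ detection buffer, 20 min; luminescence. Normalized to 57 uM ketoconazole.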
# [20] = qHTS Assay for Identification of Small Molecule Antagonists for Thrombopoietin (TPO) Signaling Pathway (AID 918; active = well fitted curve in the direction sought with a large enough effect; an effect the other way counts as inactive or inconclusive; also: potency is read from the fitted curve at half-maximal effect; nearly all actives have a fitted effect of over 60% in size); settings: TPO-dependent cell signaling reporter, antagonist mode
# Method in brief: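 Ba/F3 (murine, hTPO-R, GPIIb-luc reporter); overnight IL-3 withdrawal; cpd + TPO 26 pM final (EC50); 24 h 37 C/5% CO2; Steadylite luminescence after 10 min RT.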
# [21] = biological target: Muscarinic acetylcholine receptor M1 (Rattus norvegicus) (UniProt P08482); assay: qHTS Assay for Antagonists of Acetylcholine Muscarinic M1 Receptor: Kinetic Measurement of Intracellular Calcium Response (AID 943; active = well fitted curve in the direction sought with a large enough effect; an effect the other way counts as inactive or inconclusive; also: potency is read from the fitted curve at half-maximal effect; nearly all actives have a fitted effect of over 75% in size)
# Method in brief: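 Rat M1-CHO cells, 2000/well, overnight → Fluo-4 no-wash dye with probenecid, 1 h 37C → compound 10 min, room temp → basal read 6 s → carbachol EC80 (100 nM) → 4 min kinetic read; peak/basal.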
# [22] = biological target: Pyruvate kinase PKM (Homo sapiens) (UniProt P14618); assay: qHTS Assay for Inhibitors of Human Muscle Pyruvate Kinase (AID 958; active = well fitted curve in the direction sought with a large enough effect; an effect the other way counts as inactive or inconclusive)
# Method in brief: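 Human PKM2 activity is measured as ATP generation, detected by luciferase-coupled luminescence. The enzyme (0.1 nM) acts on 0.5 mM PEP and 0.1 mM ADP for 1 h at ambient temperature; data are normalized to uninhibited and full-inhibition wells.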
# [23] = biological target: Pyruvate kinase (Leishmania mexicana) (UniProt Q27686); assay: qHTS Validation Assay for Activators of Leishmania Mexicana Pyruvate Kinase (AID 959; active = well fitted curve in the direction sought with a large enough effect; an effect the other way counts as inactive or inconclusive)
# Method in brief: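 Purified LmPYK (E451W mutant, 0.2 nM) was incubated 1 h at room temperature with 0.5 mM PEP and 0.1 mM ADP in 50 mM imidazole pH 7.2, 50 mM KCl, 7 mM MgCl2; ATP formed was read by PKLight luminescence, normalized to DMSO wells.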
structure (smiles),measurement,setting,value
CCCN1CCC[C@H](c2cccc(C#N)c2)C1,"activity change, negative = inhibition",[1],7.99% [at 38 µM]
same,Potency,[2],inactive
same,outcome,[3],inactive
same,Potency,[4],> 46 µM
same,Potency,[5],> 46 µM
same,outcome,[6],inactive
same,outcome,[7],inactive
same,Potency,[8],inactive
same,outcome,[9],inactive
same,Potency,[10],11.2 µM (active)
same,outcome,[11],inactive
same,outcome,[12],inactive
same,outcome,[13],inactive
same,outcome,[14],inactive
N[C@]1(C(=O)O)CC[C@@H](C(=O)O)C1,"activity change, negative = inhibition",[1],-3.05% [at 38 µM]
same,Potency,[2],inactive
same,"activity change, negative = inhibition",[15],7.68% [at 38 µM]
same,outcome,[3],inactive
same,Potency,[4],> 46 µM
same,Potency,[5],> 46 µM
same,outcome,[7],inactive
same,Potency,[16],inactive
same,Potency,[17],inactive
same,Potency,[18],inactive
CCOC(=O)C1=C(C)OC(N)=C(C(=O)OCC)[C@@]12C(=O)N(CC(N)=O)c1ccccc12,"activity change, negative = inhibition",[1],1.68%
same,"activity change, negative = inhibition",[15],2.5%
same,outcome,[3],inactive
NCC1(c2ccc3c(c2)OCCO3)CCCC1,"activity change, negative = inhibition",[1],3.9%
same,"activity change, negative = inhibition",[15],-11.3%
same,outcome,[3],inactive
C[N+]1(C)[C@@H]2CC(OC(=O)[C@@H](CO)c3ccccc3)C[C@@H]1[C@H]1O[C@H]12 (stereo not given in full),"activity change, negative = inhibition",[1],0.541% [at 7.69 µM]
same,"activity change, negative = inhibition",[2],-22.8% [at 11.4 µM]
same,outcome,[3],inactive
same,Potency,[4],> 46 µM
same,Potency,[5],> 9.22 µM
same,"activity change, negative = inhibition",[6],0.144% [at 11.4 µM]
CCCCC1(CN2CCCC2=O)C(=O)NC(=O)NC1=O,"activity change, negative = inhibition",[1],7.49%
same,"activity change, negative = inhibition",[15],-2.56%
same,outcome,[3],inactive
C=CCn1c(O)c(C=NCCN(C)C)c(=O)[nH]c1=O,"activity change, negative = inhibition",[1],1.63%
same,"activity change, negative = inhibition",[15],-6.46%
same,outcome,[3],inactive
C[C@H](N)c1cccc(Cl)c1Cl,"activity change, negative = inhibition",[1],19.1% [at 38 µM]
same,Potency,[2],1.26 µM (active)
same,"activity change, negative = inhibition",[15],7.99% [at 38 µM]
same,Potency,[4],> 46 µM
same,Potency,[5],> 46 µM
same,outcome,[6],inactive
same,outcome,[7],inactive
same,Potency,[8],inactive
same,Potency,[19],inactive
same,outcome,[9],inactive
same,Potency,[10],inactive
same,outcome,[11],inactive
same,outcome,[12],inactive
same,outcome,[13],inactive
same,outcome,[14],inactive
NC(N)=Nc1ccc2[nH]c3c(c2c1)C[C@]1(O)[C@@H]2Cc4ccc(O)c5c4[C@]1(CCN2CC1CC1)[C@H]3O5,"activity change, negative = inhibition",[1],-18.3% [at 38 µM]
same,Potency,[2],inactive
same,outcome,[3],inactive
same,Potency,[4],> 46 µM
same,Potency,[5],> 46 µM
same,outcome,[6],inactive
same,outcome,[7],inactive
same,Potency,[8],25.1 µM (active)
same,Potency,[19],inactive
same,Potency,[20],12.6 µM (active)
same,Potency,[21],3.55 µM (active)
same,Potency,[10],7.94 µM (active)
same,outcome,[11],inactive
same,outcome,[12],inactive
same,Potency,[22],10 µM (active)
same,outcome,[23],inactive
same,outcome,[13],inactive
same,outcome,[14],inactive
